Measured values as given in PubChem BioAssay (Tox21).
Records with an inconclusive call do not appear. A call without a number means that no potency is given here. A number with no mark means an inactive call. Active and inactive are the calls of the source. Calls come from the whole dose curve; as a rule, active = well fitted cell-killing curve with a large enough effect in the repeat runs; inconclusive = weak or mixed curves, or effect the other way; inactive = flat fitted curve, though single readings scatter.

How the values were obtained:
[1] = cAMP Responsive Elements (CRE) small molecule antagonists, cell-based qHTS assay: qHTS cell viability counter screen (AID 2060913); note: nearly all actives have a fitted effect of over 40% in size
Method in brief: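 CRE-bla HEK293T cells were seeded in assay medium with 10% dialyzed FBS, incubated 18 hrs at 37 C, then exposed to compounds plus 0.25 uM final NKH477 for 3 hrs. Viability was read by CellTiter-Glo luminescence after 30 min, in the same wells.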

[2] = cAMP Responsive Elements (CRE) small molecule agonists, cell-based qHTS assay: qHTS cell viability counter screen (AID 2060914);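 note: viability read after 3 h of compound exposure; nearly all actives have a fitted effect of over 50% in size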
Method in brief: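 CRE-bla HEK 293T cells, plated 18 h at 37 °C, were exposed to compounds for 3 h at 37 °C/5% CO2. Viability was then measured in the same wells by CellTiter-Glo luminescence after 30 min at room temperature.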
Potency is the fitted concentration of half-maximal effect.

C=CC(=O)OCCCCCCOC(=O)C=C
Potency [1]: inactive
Potency [2]: inactive

C=CC(C)(O)CCC=C(C)C (stereo not given)
Potency [1]: inactive
Potency [2]: inactive

CC(=O)Nc1nnc(S(N)(=O)=O)s1
Potency [1]: inactive
Potency [2]: inactive

CN(C)CCN(Cc1cccs1)c1ccccn1
Potency [1]: inactive
Potency [2]: inactive

CCN(CC)C(C)=O
Potency [1]: inactive
Potency [2]: inactive

Cc1cc(C)c(C(=O)O)c(C)c1
Potency [1]: inactive
Potency [2]: inactive

CCCCCCOC(=O)c1ccc(O)cc1
Potency [1]: inactive
Potency [2]: inactive

COc1cc2nc(N(C)CCCNC(=O)C3CCCO3)nc(N)c2cc1OC (stereo not given)
Potency [1]: inactive
Potency [2]: inactive

CC(CCl)OP(=O)(OC(C)CCl)OC(C)CCl (stereo not given)
Potency [1]: inactive
Potency [2]: inactive

CC[N+](CC)(CC)CCOc1cccc(OCC[N+](CC)(CC)CC)c1OCC[N+](CC)(CC)CC
Potency [1]: inactive
Potency [2]: inactive

C=CC1CO1 (stereo not given)
Potency [1]: inactive
Potency [2]: inactive

Cc1c[nH]c2ccccc12
Potency [1]: inactive
Potency [2]: inactive

CNCCO
Potency [1]: inactive
Potency [2]: inactive

CCN1CCN(C(=O)N[C@@H](C(=O)N[C@@H]2C(=O)N3[C@@H]2SC(C)(C)[C@H]3C(=O)O)c2ccccc2)C(=O)C1=O
Potency [1]: inactive
Potency [2]: inactive

O=C(CCCl)NCc1ccccc1
Potency [1]: inactive
Potency [2]: inactive

CC(=O)c1nccs1
Potency [1]: inactive
Potency [2]: inactive

O=C(O)Cn1c(=O)n(Cc2ccc(Br)cc2F)c(=O)c2ccc(Cl)cc21
Potency [1]: inactive
Potency [2]: inactive

C=CN1CCCC1=O
Potency [1]: inactive
Potency [2]: inactive

O=C1OC2(c3ccccc31)c1cc(I)c(O)c(I)c1Oc1c2cc(I)c(O)c1I
Potency [1]: inactive
Potency [2]: inactive

CC1(C)C(=O)N(CO)C(=O)N1CO
Potency [1]: inactive
Potency [2]: inactive

Cc1ccnc2c1NC(=O)c1cccnc1N2C1CC1
Potency [1]: inactive
Potency [2]: inactive

CC(C)(C)[C@@H](O)[C@@H](Cc1ccc(Cl)cc1)n1cncn1
Potency [1]: inactive
Potency [2]: inactive

NC(=O)c1cn(Cc2c(F)cccc2F)nn1
Potency [1]: inactive
Potency [2]: inactive

c1ccc(CNc2ncnc3nc[nH]c23)cc1
Potency [1]: inactive
Potency [2]: inactive

C[C@H]1c2cccc(O)c2C(O)=C2C(=O)[C@]3(O)C(O)=C(C(N)=O)C(=O)[C@@H](N(C)C)[C@@H]3[C@@H](O)[C@@H]21
Potency [1]: inactive
Potency [2]: inactive

O=C(Nc1ccccc1)c1ccccc1O
Potency [1]: inactive
Potency [2]: inactive

Cc1ccc2ncccc2c1
Potency [1]: inactive
Potency [2]: 54.5 µM (active)

O=C(O)C1CCC1
Potency [1]: inactive
Potency [2]: inactive

CCCc1ccc(O)cc1
Potency [1]: inactive
Potency [2]: inactive

Cc1cccnc1
Potency [1]: inactive
Potency [2]: inactive

COc1cc(OC)nc(O[C@H](C(=O)O)C(OC)(c2ccccc2)c2ccccc2)n1
Potency [1]: inactive
Potency [2]: inactive

COc1ccc2nc(SCc3ncc(C)c(OC)c3C)[nH]c2c1
Potency [1]: inactive
Potency [2]: inactive

OCC1CCC(CO)CC1 (stereo not given)
Potency [1]: inactive
Potency [2]: inactive

CCCCCCCCS(=O)(=O)Cl
Potency [1]: inactive
Potency [2]: inactive

COc1cccc(OC)c1C(=O)N[C@@H]1C(=O)N2[C@@H]1SC(C)(C)[C@@H]2C(=O)O
Potency [1]: inactive
Potency [2]: inactive

CCCCOC(=O)C(C)OC(=O)CCC (stereo not given)
Potency [1]: inactive
Potency [2]: inactive

O=c1[nH]cnc2nc[nH]c12
Potency [1]: inactive
Potency [2]: inactive

CC(=O)N(CC(=O)N(C)C)c1ccccc1
Potency [1]: inactive
Potency [2]: inactive

CCN(CCN)c1cccc(C)c1
Potency [1]: inactive
Potency [2]: inactive

O=C(Cl)c1ccc(F)c(Cl)c1
Potency [1]: inactive
Potency [2]: inactive

Clc1ccccn1
Potency [1]: inactive
Potency [2]: inactive

C=C1CC/C=C(\C)CC[C@@H]2[C@@H]1CC2(C)C
Potency [1]: inactive
Potency [2]: inactive

CCCCCCCCCI
Potency [1]: inactive
Potency [2]: inactive

COC(=O)C1=C(C)NC(C)=C(C(=O)OCCc2ccc(N3CCN(C(c4ccccc4)c4ccccc4)CC3)cc2)C1c1cccc([N+](=O)[O-])c1 (stereo not given)
Potency [1]: inactive
Potency [2]: inactive

CCCCCCCCCCCCCCN(C)C
viability change, negative = cytotoxic [1]: 8.85% [at 18.9 µM]
activity change, negative = cytotoxicity [2]: -15% [at 18.9 µM]

C=CCOC(=O)CC(C)C
Potency [1]: inactive
Potency [2]: inactive

CC(=O)[C@H]1CC[C@H]2[C@@H]3CC=C4C[C@@H](O)CC[C@]4(C)[C@H]3CC[C@]12C
Potency [1]: inactive
Potency [2]: inactive

COc1cc(-c2ccc(=O)[nH]n2)ccc1OC(F)F
Potency [1]: inactive
Potency [2]: inactive

Cc1cc(O)c(C)c(C)c1O
Potency [1]: inactive
Potency [2]: inactive

CCNC(=O)C1CC(C)CCC1C(C)C (stereo not given)
Potency [1]: inactive
Potency [2]: inactive

CC1=CC(=O)CC(C)(C)C1(O)/C=C/C(C)=C\C(=O)O (stereo not given)
Potency [1]: inactive
Potency [2]: inactive

CCOC(=O)c1cnc2c(cnn2CC)c1NN=C(C)C
Potency [1]: inactive
Potency [2]: inactive

O=Cc1ccc(F)cc1
Potency [1]: inactive
Potency [2]: inactive

CC(C)(O)CCCC1=CCC(C=O)CC1 (stereo not given)
Potency [1]: inactive
Potency [2]: inactive

Cn1c(=O)c2[nH]c(Br)nc2n(C)c1=O
Potency [1]: inactive
Potency [2]: inactive

O=C1CCC/C=C\CCCCCCCCCC1
Potency [1]: inactive
Potency [2]: inactive

COc1ccc2[nH]cc(CCNC(C)=O)c2c1
Potency [1]: inactive
Potency [2]: inactive

CC(COCCO)OCCO (stereo not given)
Potency [1]: inactive
Potency [2]: inactive

Cc1c(C)c2c(c(C)c1OC(=O)c1cccnc1)CC[C@@](C)(CCC[C@H](C)CCC[C@H](C)CCCC(C)C)O2
Potency [1]: inactive
Potency [2]: inactive

O=S(=O)(O)c1ccc(Cl)cc1
Potency [1]: inactive
Potency [2]: inactive

CCOC(=O)C(C)O (stereo not given)
Potency [1]: inactive
Potency [2]: inactive

CC(C)=C1CC[C@@H](C)CC1=O
Potency [1]: inactive
Potency [2]: inactive

CC1(C)[C@H]2CC[C@]1(C)[C@H](O)C2
Potency [1]: inactive
Potency [2]: inactive

COC(=O)/C=C(/C)N
Potency [1]: inactive
Potency [2]: inactive

C=CC(=O)OCCN(CC)CC
Potency [1]: inactive
Potency [2]: inactive

CCOc1ccc2c(c1)C(C)CC(C)(C)N2 (stereo not given)
Potency [1]: inactive
Potency [2]: inactive

CCCCCCCCCCCC(=O)[O][Sn]([CH2]CCC)([CH2]CCC)[O]C(=O)CCCCCCCCCCC
Potency [1]: inactive
Potency [2]: inactive

CN(C)c1ccc(C2(c3ccc(N(C)C)cc3)OC(=O)c3cc(N(C)C)ccc32)cc1
Potency [1]: inactive
Potency [2]: inactive

O=C(O)[C@H](O)[C@@H](O)[C@H](O)[C@H](O)CO
Potency [1]: inactive
Potency [2]: inactive

C=CC(=O)OCCC(=O)O
Potency [1]: inactive
Potency [2]: inactive

CCCOc1sc(C(=O)N2CCC(c3cc(CN)ccc3F)CC2)c(C)c1Br
Potency [1]: 56 µM (active)
Potency [2]: inactive

O=C1NCCN1CCO
Potency [1]: inactive
Potency [2]: inactive

Cc1ccc(NC=O)c(C)c1
Potency [1]: inactive
Potency [2]: inactive

NCCc1ccc(O)c(O)c1
Potency [1]: inactive
Potency [2]: inactive

CCC[Si](OC)(OC)OC
Potency [1]: inactive
Potency [2]: inactive

c1ccc(COCc2ccccc2)cc1
Potency [1]: inactive
Potency [2]: inactive

CCCCCCC(O)CO (stereo not given)
Potency [1]: inactive
Potency [2]: inactive

Clc1ccc2n[nH]nc2c1
Potency [1]: inactive
Potency [2]: inactive

O=c1[nH]cccc1O
Potency [1]: inactive
Potency [2]: inactive

O=C(O)c1cc(C(=O)O)cc(C(=O)O)c1
Potency [1]: inactive
Potency [2]: inactive

CC(C)C(=O)C(C)C
Potency [1]: inactive
Potency [2]: inactive

COc1cc2nc(N3CCN(C(=O)C4COc5ccccc5O4)CC3)nc(N)c2cc1OC (stereo not given)
Potency [1]: inactive
Potency [2]: inactive

CC(C)(C)c1cc(O)c(C(C)(C)C)cc1O
Potency [1]: inactive
Potency [2]: inactive

CC(=O)c1cnccn1
Potency [1]: inactive
Potency [2]: inactive

Cc1nc(C2CCCCC2)c(-c2ccc(S(N)(=O)=O)c(F)c2)o1
Potency [1]: inactive
Potency [2]: inactive

CC(CO)(CO)CO
Potency [1]: inactive
Potency [2]: inactive

C=C[Si]1(C)O[Si](C)(C=C)O[Si](C)(C=C)O[Si](C)(C=C)O1 (stereo not given)
Potency [1]: inactive
Potency [2]: inactive

O=C1C=CC(=O)O1
Potency [1]: inactive
Potency [2]: inactive

O=C(O)C1=NN(c2ccc(S(=O)(=O)O)cc2)C(=O)C1
Potency [1]: inactive
Potency [2]: inactive

CCC(=O)O[C@]1(C(=O)SCF)[C@H](C)C[C@H]2[C@@H]3C[C@H](F)C4=CC(=O)C=C[C@]4(C)[C@@]3(F)[C@@H](O)C[C@@]21C
Potency [1]: inactive
Potency [2]: inactive

O=C(N/N=C/c1ccc([N+](=O)[O-])o1)c1ccc(O)cc1
Potency [1]: inactive
Potency [2]: inactive

NC(=S)NNC(N)=S
Potency [1]: inactive
Potency [2]: inactive

CCC(=O)OC
Potency [1]: inactive
Potency [2]: inactive

CC(C)(C)C1CCC(=O)CC1
Potency [1]: inactive
Potency [2]: inactive

CC(C)c1ccc(C(C)C)cc1
Potency [1]: inactive
Potency [2]: inactive

CC1c2ccccc2CN1NC(=O)c1ccc(Cl)c(S(N)(=O)=O)c1 (stereo not given)
Potency [1]: inactive
Potency [2]: inactive

CC(C)(C)c1ccc(-c2ccc(C(C)(C)C)cc2)cc1
Potency [1]: inactive
Potency [2]: inactive

C[C@H]1O[C@H](O[C@H]2[C@H](O)[C@@H](O)[C@@H](O[C@H]3[C@H](O)[C@@H](O)[C@H](O)O[C@@H]3CO)O[C@@H]2CO)[C@H](O)[C@@H](O)[C@@H]1N[C@H]1C=C(CO)[C@@H](O)[C@H](O)[C@H]1O
Potency [1]: inactive
Potency [2]: inactive

CCCc1nc(C)c2c(=O)[nH]c(-c3cc(S(=O)(=O)N4CCN(CC)CC4)ccc3OCC)nn12
Potency [1]: inactive
Potency [2]: inactive

COC(=O)OC
Potency [1]: inactive
Potency [2]: inactive

CC(C)(C)C1CCCCC1=O (stereo not given)
Potency [1]: inactive
Potency [2]: inactive

Brc1cc(Oc2cc(Br)c(Br)c(Br)c2Br)c(Br)c(Br)c1Br
Potency [1]: inactive
Potency [2]: inactive

CC/C=C\C/C=C\C/C=C\CCCCCCCC(=O)OCC
Potency [1]: inactive
Potency [2]: inactive

Clc1cc(Cl)nc(Cl)n1
Potency [1]: inactive
Potency [2]: inactive

Nc1ccc(S(=O)(=O)O)c(N)c1
Potency [1]: inactive
Potency [2]: inactive

CCCCCCCCC1CO1 (stereo not given)
Potency [1]: inactive
Potency [2]: inactive

O=C1c2c(O)cccc2Cc2cccc(O)c21
Potency [1]: inactive
Potency [2]: inactive

CC(C(O)c1ccc(O)cc1)N1CCC(Cc2ccccc2)CC1 (stereo not given)
Potency [1]: inactive
Potency [2]: inactive

O=C(O)c1ccccc1
Potency [1]: inactive
Potency [2]: inactive

O=C(Cl)c1ccc(C(=O)Cl)cc1
Potency [1]: inactive
Potency [2]: inactive

CCN(Cc1ccccc1)c1ccccc1
Potency [1]: inactive
Potency [2]: inactive

OCCCc1cccnc1
Potency [1]: inactive
Potency [2]: inactive

CC(=O)CCc1ccc(O)cc1
Potency [1]: inactive
Potency [2]: inactive

CCn1cc(C(=O)O)c(=O)c2ccc(C)nc21
Potency [1]: inactive
Potency [2]: inactive

O=C1O[C@H]([C@@H](O)CO)C(O)=C1O
Potency [1]: inactive
Potency [2]: inactive

OCCOCCOCCOCCOCCO
Potency [1]: inactive
Potency [2]: inactive

CC12CCC(C(=O)C1=O)C2(C)C (stereo not given)
Potency [1]: inactive
Potency [2]: inactive

COc1ccc(-c2nc3ccc(C4=NNC(=O)CC4C)cc3[nH]2)cc1 (stereo not given)
Potency [1]: inactive
Potency [2]: inactive

CCn1c2ccccc2c2cc(N)ccc21
Potency [1]: inactive
Potency [2]: inactive

CC(C)CCCC(C)CC=O (stereo not given)
Potency [1]: inactive
Potency [2]: inactive
